We go through ten compounds from PubChem BioAssay (NCI).

The structures appear in SMILES notation. The panel holds about 79,000 compounds, 15% with a hit somewhere; the sample as a whole holds those more often. Unmarked numbers belong to inactive results. Active and inactive are the calls of the source. Rule as the data show it: active = growth inhibition above about 70%; inactive = the rest.

The nature of assay [1]: NCI Yeast Anticancer Drug Screen. Data for the rad50 strain (AID 155).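 Also: 0% = growth of vehicle-only cultures of the same strain.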 The note with it: S. cerevisiae rad50 strain growth inhibition, stronger effect = higher value. Summed up: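 Relative growth inhibition (compound vs vehicle) was measured in yeast with a defined repair-gene alteration.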
Assay [2] can be described thus: NCI Yeast Anticancer Drug Screen. Data for the mec2-1 strain (AID 157). To be noted: S. cerevisiae mec2-1 strain, stronger effect = higher value. Summed up:
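Using mec2-1 yeast: add compound, measure growth, express inhibition versus vehicle-treated cultures.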

The nature of assay [3]: NCI Yeast Anticancer Drug Screen. Data for the sgs1 mgt1 strain (AID 161).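 Also: 0% = growth of cultures given vehicle only.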 The note with it: S. cerevisiae sgs1 mgt1 strain, stronger effect = higher value. Summed up: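 Compounds are added to genetically altered yeast, and growth is compared with cultures given vehicle alone to give percent inhibition.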
A short description of assay [4]: NCI Yeast Anticancer Drug Screen. Data for the cln2 rad14 strain (AID 165).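 Also: 0% = growth equal to vehicle treated cultures.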 The note with it: S. cerevisiae cln2 rad14 strain, stronger effect = higher value. Summed up: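 Yeast strain cln2 rad14, bearing defects in cell cycle control and DNA repair, serves as the test system; values reflect growth inhibition compared with vehicle.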
Assay [5] is described as follows: NCI Yeast Anticancer Drug Screen. Data for the bub3 strain (AID 167). The note with it: S. cerevisiae bub3 mutant strain, stronger effect = higher value. Summed up:
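Screening used yeast with an engineered genetic alteration affecting cell cycle control. Compound-exposed cultures were compared with vehicle cultures, and reduced growth was taken as inhibition.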

Assay [6] is described as follows: NCI Yeast Anticancer Drug Screen. Data for the mlh1 rad18 strain (AID 175). To be noted: S. cerevisiae mlh1 rad18 strain growth inhibition, stronger effect = higher value. Summed up: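 Steps: expose repair-defective yeast to compound; measure growth; express inhibition against vehicle-treated controls.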
[7] abbreviates: at 5.0 µM (retest, dose inferred, filed as 0.5).
The mark [8] stands for this setting: at 50.0 µM (retest, dose inferred, filed as 5.0).

Consider `CC(C)NCC=C=Nc1ccccc1`, for which the growth inhibition in assay [1] (setting [7]) was -11%; in assay [1] (setting [8]), -32%; in assay [1] (at 50.0 µM), 45.8%; in assay [2] (setting [7]), -30%; in assay [2] (setting [8]) it was -25%; in assay [2] (at 50.0 µM), 9.45%. In addition, the growth inhibition in assay [3] (setting [7]) is -8%; in assay [3] (setting [8]), -21%; in assay [3] (at 50.0 µM), 43.4%; in assay [4] (setting [7]), -2%; in assay [4] (setting [8]) it was -28%; in assay [4] (at 50.0 µM), 40.5%. Besides, the growth inhibition is -26% in assay [5] (setting [7]); -82% in assay [5] (setting [8]); -5.5% in assay [5] (at 50.0 µM); -9% in assay [6] (setting [7]); -29% in assay [6] (setting [8]); 24.2% in assay [6] (at 50.0 µM).

Consider `Cc1cc(O)ccc1SC#N`, for which the growth inhibition in assay [1] (setting [7]) was -11%; in assay [1] (setting [8]), 53%; in assay [1] (at 50.0 µM), 87.2% (active); in assay [2] (setting [7]), -22%; in assay [2] (setting [8]) it was 32%; in assay [2] (at 50.0 µM), 80% (active). Also, the growth inhibition in assay [3] (setting [7]) is -13%; in assay [3] (setting [8]) it was 28%; in assay [3] (at 50.0 µM), 79.9% (active); in assay [4] (setting [7]), -3%; in assay [4] (setting [8]) it was 21%; in assay [4] (at 50.0 µM) it was 73.4% (active). In addition, the growth inhibition in assay [5] (setting [7]) was -11%; in assay [5] (setting [8]), 57%; in assay [5] (at 50.0 µM), 79.3% (active); in assay [6] (setting [7]), 7%; in assay [6] (setting [8]) it was 66%; in assay [6] (at 50.0 µM) it was 83.5% (active).

Consider `CC(=O)Nc1ccc(C(=O)C(C)Br)cc1` (stereo not given), for which the growth inhibition in assay [1] (setting [7]) is 38%; in assay [1] (setting [8]) it was 99% (active); in assay [1] (at 50.0 µM), 62.8%; in assay [2] (setting [7]), 28%; in assay [2] (setting [8]), 99% (active); in assay [2] (at 50.0 µM) it was 81.8% (active). The growth inhibition in assay [3] (setting [7]) is 43%; in assay [3] (setting [8]), 99% (active); in assay [3] (at 50.0 µM), 80.5% (active); in assay [4] (setting [7]), 24%; in assay [4] (setting [8]), 98% (active); in assay [4] (at 50.0 µM) it was 23.6%. Also, the growth inhibition was 30% in assay [5] (setting [7]); 99% (active) in assay [5] (setting [8]); 66.1% in assay [5] (at 50.0 µM); 40% in assay [6] (setting [7]); 99% (active) in assay [6] (setting [8]); -30.8% in assay [6] (at 50.0 µM).

Turning to `OC(C(=Nc1ccccc1)c1ccccc1)c1ccccc1` (stereo not given), the growth inhibition is 50% in assay [1] (setting [7]); 96% (active) in assay [1] (setting [8]); 98.7% (active) in assay [1] (at 50.0 µM); 11% in assay [2] (setting [7]); 99% (active) in assay [2] (setting [8]); 98.6% (active) in assay [2] (at 50.0 µM). Further, the growth inhibition in assay [3] (setting [7]) was 1%; in assay [3] (setting [8]) it was 98% (active); in assay [3] (at 50.0 µM), 99.2% (active); in assay [4] (setting [7]) it was -3%; in assay [4] (setting [8]) it was 98% (active); in assay [4] (at 50.0 µM), 98.8% (active). For the same compound, the growth inhibition in assay [5] (setting [7]) was 15%; in assay [5] (setting [8]) it was 98% (active); in assay [5] (at 50.0 µM), 97.8% (active); in assay [6] (setting [7]), 39%; in assay [6] (setting [8]), 99% (active); in assay [6] (at 50.0 µM), 99.1% (active).

Take `c1ccc2c(c1)cc(C1NCCc3[nH]cnc31)c1ccccc12` (stereo not given): the growth inhibition in assay [1] (setting [7]) was 13%; in assay [1] (setting [8]), 80% (active); in assay [1] (at 50.0 µM), 47%; in assay [2] (setting [7]), -4%; in assay [2] (setting [8]), 83% (active); in assay [2] (at 50.0 µM) it was 1.5%. Besides, the growth inhibition in assay [3] (setting [7]) is 16%; in assay [3] (setting [8]), 82% (active); in assay [3] (at 50.0 µM), -15.3%; in assay [4] (setting [7]), 26%; in assay [4] (setting [8]), 71% (active); in assay [4] (at 50.0 µM) it was 30.4%. In addition, the growth inhibition was 13% in assay [5] (setting [7]); 96% (active) in assay [5] (setting [8]); 11.1% in assay [5] (at 50.0 µM); -21% in assay [6] (setting [7]); 97% (active) in assay [6] (setting [8]); 61.9% in assay [6] (at 50.0 µM).

Turning to `Cn1c(C2CCC(=O)N2Cc2ccccc2)n[nH]c1=S` (stereo not given), the growth inhibition in assay [1] (setting [7]) was 1%; in assay [1] (setting [8]), 0%; in assay [1] (at 50.0 µM) it was 55.5%; in assay [2] (setting [7]), -1%; in assay [2] (setting [8]) it was -3%; in assay [2] (at 50.0 µM) it was 22.4%. Besides, the growth inhibition in assay [3] (setting [7]) is 4%; in assay [3] (setting [8]) it was -2%; in assay [3] (at 50.0 µM), 74.4% (active); in assay [4] (setting [7]) it was 2%; in assay [4] (setting [8]), 3%; in assay [4] (at 50.0 µM) it was -1.85%. Besides, the growth inhibition in assay [5] (setting [7]) was 3%; in assay [5] (setting [8]) it was -2%; in assay [5] (at 50.0 µM), 62.5%; in assay [6] (setting [7]), 1%; in assay [6] (setting [8]), -4%; in assay [6] (at 50.0 µM), 89.5% (active).

With `Nc1cc(F)c2c(c1F)C(=O)c1cc(F)ccc1-2`, the growth inhibition is 15% in assay [1] (setting [7]); 92% (active) in assay [1] (setting [8]); 93.3% (active) in assay [1] (at 50.0 µM); 13% in assay [2] (setting [7]); 70% (active) in assay [2] (setting [8]); 27.3% in assay [2] (at 50.0 µM). The growth inhibition in assay [3] (setting [7]) was 2%; in assay [3] (setting [8]) it was 84% (active); in assay [3] (at 50.0 µM), 55.4%; in assay [4] (setting [7]), 4%; in assay [4] (setting [8]), 41%; in assay [4] (at 50.0 µM), 26.5%. Moreover, the growth inhibition in assay [5] (setting [7]) was 2%; in assay [5] (setting [8]) it was 72% (active); in assay [5] (at 50.0 µM), 17.8%; in assay [6] (setting [7]), 5%; in assay [6] (setting [8]), 78% (active); in assay [6] (at 50.0 µM), 80.7% (active).

On to `COc1cc(O)c2c(c1)C(=O)C1=C(C2=O)[C@@H](C)OC(C)[C@H]1O` (stereo not given in full), for which the growth inhibition in assay [1] (setting [7]) is 8%; in assay [1] (setting [8]) it was 96% (active); in assay [1] (at 50.0 µM), 53.4%; in assay [2] (setting [7]) it was 2%; in assay [2] (setting [8]) it was 94% (active); in assay [2] (at 50.0 µM), 6.2%. For the same compound, the growth inhibition in assay [3] (setting [7]) is 8%; in assay [3] (setting [8]), 97% (active); in assay [3] (at 50.0 µM) it was -4.5%; in assay [4] (setting [7]), 1%; in assay [4] (setting [8]), 95% (active); in assay [4] (at 50.0 µM), -22.4%. In addition, the growth inhibition in assay [5] (setting [7]) was 21%; in assay [5] (setting [8]), 97% (active); in assay [5] (at 50.0 µM) it was -2.75%; in assay [6] (setting [7]), 8%; in assay [6] (setting [8]), 97% (active); in assay [6] (at 50.0 µM) it was -6.25%.

On to `CCCCCCCCCCCCCCCCCCOC(=O)Nc1ccc(C)c(NC(=O)OCCCCCCCCCCCCCCCCCC)c1`, for which the growth inhibition is -11% in assay [1] (setting [7]); -18% in assay [1] (setting [8]); 70.2% (active) in assay [1] (at 50.0 µM); 6% in assay [2] (setting [7]); -1% in assay [2] (setting [8]); 60.9% in assay [2] (at 50.0 µM). The growth inhibition in assay [3] (setting [7]) is -6%; in assay [3] (setting [8]), -11%; in assay [3] (at 50.0 µM) it was 59.8%; in assay [4] (setting [7]), 0%; in assay [4] (setting [8]), -19%; in assay [4] (at 50.0 µM) it was 26.4%. For the same compound, the growth inhibition in assay [5] (setting [7]) is -3%; in assay [5] (setting [8]), -3%; in assay [5] (at 50.0 µM), 83.6% (active); in assay [6] (setting [7]) it was -11%; in assay [6] (setting [8]), -9%; in assay [6] (at 50.0 µM), 79.2% (active).

Consider `O=C(COc1ccc2ccccc2c1)NC1c2ccccc2Oc2ccccc21`, for which the growth inhibition is 77% (active) in assay [1] (setting [7]); 93% (active) in assay [1] (setting [8]); 74.2% (active) in assay [1] (at 50.0 µM); 91% (active) in assay [2] (setting [7]); 97% (active) in assay [2] (setting [8]); 17.4% in assay [2] (at 50.0 µM). In addition, the growth inhibition in assay [3] (setting [7]) is 95% (active); in assay [3] (setting [8]), 97% (active); in assay [3] (at 50.0 µM), 69.3%; in assay [4] (setting [7]) it was 98% (active); in assay [4] (setting [8]) it was 94% (active); in assay [4] (at 50.0 µM), 12%. The growth inhibition in assay [5] (setting [7]) was 92% (active); in assay [5] (setting [8]) it was 96% (active); in assay [5] (at 50.0 µM) it was 15.6%; in assay [6] (setting [7]) it was 82% (active); in assay [6] (setting [8]), 96% (active); in assay [6] (at 50.0 µM) it was 63%.
